Laboratory results from PubChem BioAssay AID1159580 (chemical genetic matrix, 2015).
Out of some 5,500 compounds screened, about 2,000 (36%) were called active. Roughly 18% stayed inconclusive and do not appear here. Cut-off read from the data, not from the text of the source: active = normalized growth mostly below about 0.91 (no sharp cut-off); inconclusive = no clear call, values can overlap the other calls; inactive = mostly above about 0.92. Some of the results follow.

Experiment: chemical genetic growth profiling, strain panel (AID 1159580);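 note: tested at 20 µM; growth read once vehicle control cultures reached saturation at 30 °C; 1 = growth at the plate median or of vehicle wells; lower values mean less growth of the strain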
Conditions: growth OD

Measured: normalized growth

C[C@]12C=CC(=O)C=C1CCC1C3C[C@@H](O)[C@](O)(C(=O)CO)[C@@]3(C)C[C@H](O)[C@@]12F (some centres undefined)
inactive: S. cerevisiae deletion strains, locus YJR066W, strain TOR1, active compounds read low 0.952 | S. cerevisiae deletion strains, locus YJR075W, strain HOC1, active compounds read low 1.01 | S. cerevisiae deletion strains, locus YKL009W, strain mrt4, active compounds read low 0.983 | S. cerevisiae deletion strains, locus YKL068W, active compounds read low 0.992 | S. cerevisiae deletion strains, locus YKL085W, strain MDH1 (second series), active compounds read low 0.983 | S. cerevisiae deletion strains, locus YKL085W, strain MDH1, active compounds read low 0.983 | S. cerevisiae deletion strains, locus YKL160W, strain elf1, active compounds read low 0.957 | S. cerevisiae deletion strains, locus YKL190W, strain CNB1, active compounds read low 1 | S. cerevisiae deletion strains, locus YKR001C, strain vps1, active compounds read low 0.944 | S. cerevisiae deletion strains, locus YKR026C, strain gcn3, active compounds read low 0.985 | S. cerevisiae deletion strains, locus YKR091W, strain srl3, active compounds read low 0.985 | S. cerevisiae deletion strains, locus YLL001W, strain dnm1, active compounds read low 1.01 | S. cerevisiae deletion strains, locus YLL026W, active compounds read low 0.964 | S. cerevisiae deletion strains, locus YLL041C, strain sdh2, active compounds read low 0.985 | S. cerevisiae deletion strains, locus YLR027C, strain aat2, active compounds read low 0.998 | S. cerevisiae deletion strains, locus YLR039C, strain RIC1, active compounds read low 1.01 | S. cerevisiae deletion strains, locus YLR058C, strain SHM2, active compounds read low 1.01 | S. cerevisiae deletion strains, locus YLR102C, strain apc9, active compounds read low 0.981 | S. cerevisiae deletion strains, locus YLR113W, strain HOG1, active compounds read low 1.01 | S. cerevisiae deletion strains, locus YLR221C, strain rsa3, active compounds read low 1.01 | S. cerevisiae deletion strains, locus YLR258W, strain gsy2, active compounds read low 0.983 | S. cerevisiae deletion strains, locus YLR262C, strain YPT6 (second series), active compounds read low 0.996 | S. cerevisiae deletion strains, locus YLR262C, strain YPT6, active compounds read low 1.02 | S. cerevisiae deletion strains, locus YLR268W, strain sec22, active compounds read low 0.953 | S. cerevisiae deletion strains, locus YLR320W, strain mms22, active compounds read low 0.98 | S. cerevisiae deletion strains, locus YLR330W, strain CHS5, active compounds read low 1.01 | S. cerevisiae deletion strains, locus YLR342W, strain FKS1 (second series), active compounds read low 1 | S. cerevisiae deletion strains, locus YLR342W, strain FKS1, active compounds read low 0.982 | S. cerevisiae deletion strains, locus YLR357W, strain rsc2, active compounds read low 0.941 | S. cerevisiae deletion strains, locus YLR370C, strain arc18, active compounds read low 0.991 | S. cerevisiae deletion strains, locus YLR371W, strain rom2, active compounds read low 0.987 | S. cerevisiae deletion strains, locus YLR384C, strain iki3, active compounds read low 0.993 | S. cerevisiae deletion strains, locus YLR418C, strain cdc73, active compounds read low 0.968 | S. cerevisiae deletion strains, locus YML016C, strain PPZ1, active compounds read low 1.01 | S. cerevisiae deletion strains, locus YML032C, strain rad52, active compounds read low 0.974 | S. cerevisiae deletion strains, locus YML120C, strain ndi1, active compounds read low 0.99 | S. cerevisiae deletion strains, locus YML124C, strain tub3, active compounds read low 0.981 | S. cerevisiae deletion strains, locus YMR058W, strain fet3, active compounds read low 1.04 | S. cerevisiae deletion strains, locus YMR078C, strain ctf18, active compounds read low 0.989 | S. cerevisiae deletion strains, locus YMR125W, strain sto1, active compounds read low 0.942 | S. cerevisiae deletion strains, locus YMR129W, active compounds read low 0.988 | S. cerevisiae deletion strains, locus YMR205C, strain PFK2, active compounds read low 0.958 | S. cerevisiae deletion strains, locus YMR223W, strain ubp8, active compounds read low 0.991 | S. cerevisiae deletion strains, locus YMR231W, strain pep5, active compounds read low 0.989 | S. cerevisiae deletion strains, locus YMR263W, strain SAP30, active compounds read low 1.01 | S. cerevisiae deletion strains, locus YMR307W, strain GAS1, active compounds read low 0.991 | S. cerevisiae deletion strains, locus YNL067W, strain RPL9B, active compounds read low 1.01 | S. cerevisiae deletion strains, locus YNL071W, strain lat1, active compounds read low 0.983 | S. cerevisiae deletion strains, locus YNL183C, strain NPR1, active compounds read low 0.961 | S. cerevisiae deletion strains, locus YNL209W, strain ssb2, active compounds read low 0.978 | S. cerevisiae deletion strains, locus YNL233W, strain BNI4, active compounds read low 1.01 | S. cerevisiae deletion strains, locus YNL248C, strain rpa49, active compounds read low 0.925 | S. cerevisiae deletion strains, locus YNL250W, strain rad50, active compounds read low 0.985 | S. cerevisiae deletion strains, locus YNL271C, strain bni1, active compounds read low 0.971 | S. cerevisiae deletion strains, locus YNL298W, strain CLA4, active compounds read low 0.98 | S. cerevisiae deletion strains, locus YNL307C, strain MCK1, active compounds read low 0.975 | S. cerevisiae deletion strains, locus YNL322C, strain KRE1 (second series), active compounds read low 0.944 | S. cerevisiae deletion strains, locus YNR049C, strain mso1, active compounds read low 0.985 | S. cerevisiae deletion strains, locus YNR052C, strain pop2, active compounds read low 0.988 | S. cerevisiae deletion strains, locus YOL006C, strain TOP1, active compounds read low 1.06 | S. cerevisiae deletion strains, locus YOL012C, strain htz1 1.1 | S. cerevisiae deletion strains, locus YOL147C, strain pex11, active compounds read low 0.975 | S. cerevisiae deletion strains, locus YOR001W, strain rrp6, active compounds read low 1.02 | S. cerevisiae deletion strains, locus YOR061W, strain CKA2, active compounds read low 1.01 | S. cerevisiae deletion strains, locus YOR069W, strain VPS5, active compounds read low 1.01 | S. cerevisiae deletion strains, locus YOR070C, strain gyp1, active compounds read low 0.979 | S. cerevisiae deletion strains, locus YOR080W, strain dia2, active compounds read low 0.987 | S. cerevisiae deletion strains, locus YOR083W, strain WHI5, active compounds read low 0.901 | S. cerevisiae deletion strains, locus YOR106W, strain vam3, active compounds read low 0.924 | S. cerevisiae deletion strains, locus YOR136W, strain idh2, active compounds read low 0.986 | S. cerevisiae deletion strains, locus YOR144C, strain elg1, active compounds read low 0.985 | S. cerevisiae deletion strains, locus YOR184W, strain ser1, active compounds read low 0.974 | S. cerevisiae deletion strains, locus YOR231W, strain MKK1, active compounds read low 0.983 | S. cerevisiae deletion strains, locus YOR265W, strain rbl2, active compounds read low 0.969 | S. cerevisiae deletion strains, locus YOR270C, strain vph1, active compounds read low 0.988 | S. cerevisiae deletion strains, locus YOR290C, strain snf2, active compounds read low 0.962 | S. cerevisiae deletion strains, locus YOR316C, strain cot1, active compounds read low 0.991 | S. cerevisiae deletion strains, locus YPL051W, strain arl3, active compounds read low 0.967 | S. cerevisiae deletion strains, locus YPL078C, strain atp4, active compounds read low 0.961 | S. cerevisiae deletion strains, locus YPL106C, strain sse1, active compounds read low 0.976 | S. cerevisiae deletion strains, locus YPL240C, strain hsp82, active compounds read low 0.986 | S. cerevisiae deletion strains, locus YPL241C, strain CIN2, active compounds read low 1.01 | S. cerevisiae deletion strains, locus YPL256C, strain CLN2, active compounds read low 0.973 | S. cerevisiae deletion strains, locus YPR119W, strain clb2, active compounds read low 0.99 | S. cerevisiae deletion strains, locus YPR141C, strain kar3, active compounds read low 0.993 | S. cerevisiae deletion strains, locus YPR163C, strain tif3, active compounds read low 0.973 | S. cerevisiae deletion strains, locus YPR167C, strain met16, active compounds read low 0.979 | S. cerevisiae deletion strains, strain wtn01, active compounds read low 0.969 | S. cerevisiae strains, strain wild type, active compounds read low 1.01
